An excerpt weighted towards active compounds, which were near 32% of everything screened.
PostGolgi yeast: growth inhibition of a yeast mutant, post-Golgi transport screen. inhibition, % at 10 µM. 98,000 tested, 0.9% active. AID 739. post-Golgi transport phenotypic cell assay;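 further: yeast cells grown in 1536-well plates; yeast grown about 18 h at 30C before absorbance read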
CYP2C19 act: increases human CYP2C19 enzyme activity | recombinant CYP2C19, luciferin-H EGE luminescence; stronger effect = higher value; 0 = fully inhibited enzyme, 1 = untreated enzyme | P33261 | 96,000 tested, under 10 active | activation factor at 5 µM;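 active means activation factor of at least 2 at 5 µM in the primary screen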
Target sequence (P33261 whole entry, looked up): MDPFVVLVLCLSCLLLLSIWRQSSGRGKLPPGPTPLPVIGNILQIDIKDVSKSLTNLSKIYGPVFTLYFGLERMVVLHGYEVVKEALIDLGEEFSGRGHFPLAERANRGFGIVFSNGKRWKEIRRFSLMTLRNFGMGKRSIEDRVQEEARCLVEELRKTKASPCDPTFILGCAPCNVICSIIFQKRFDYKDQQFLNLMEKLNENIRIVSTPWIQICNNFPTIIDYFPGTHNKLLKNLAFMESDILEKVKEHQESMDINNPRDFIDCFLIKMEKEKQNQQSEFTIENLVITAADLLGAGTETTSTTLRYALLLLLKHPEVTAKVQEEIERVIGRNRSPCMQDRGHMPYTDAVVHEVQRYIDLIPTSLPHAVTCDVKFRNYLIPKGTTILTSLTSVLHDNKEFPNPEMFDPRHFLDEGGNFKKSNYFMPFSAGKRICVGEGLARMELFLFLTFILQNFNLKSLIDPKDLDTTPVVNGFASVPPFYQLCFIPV
CYP2C9 inhib: human CYP2C9 inhibition; CYP2C9 Supersomes, luciferin-H conversion, luminescence; AID 777; 96,000 tested, 20% active; inhibition, % at 5 µM;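 active means blocking of liver enzyme CYP2C9 beyond about 50% at 5 µM, limit read from the data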
CYP2C9 act: increases human cytochrome P450 2C9 activity | P11712 | recombinant CYP2C9, luciferin-H conversion, luminescence; stronger effect = higher value; factor 1 = untreated enzyme, 0 = blocked | activation factor at 5 µM | 96,000 tested, 1.4% active | AID 1024;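 active means activation factor of 2 or more for CYP2C9 at a 5 µM dose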
PostGolgi ctrl: growth of the yeast control strain, post-Golgi counter-screen. 98,000 tested, 5% active. inhibition, % at 10 µM. efflux-deficient yeast background strain, growth absorbance A615, 16 h
CYP2C19 inhib: human CYP2C19 inhibition | P33261 | CYP2C19 Supersomes, luciferin-H EGE luminescence, 30 min | inhibition, % at 5 µM | 96,000 tested, 21% active | AID 778;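 active means CYP2C19 inhibition above a set limit at 5 µM in the primary screen, cut at about 50% in these data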
Hits are given with their value; 0 = inactive; - = not tested or not shown. Unless noted, no stated cut-off is given here; in the data, active means inhibition above about 30%; inactive means the rest.

SMILES | PostGolgi yeast | CYP2C19 act | CYP2C9 inhib | CYP2C9 act | PostGolgi ctrl | CYP2C19 inhib
c1cc2cn[nH]c2cc1NC1CCCCCC1 | 0 | 0 | 64 | 0 | 0 | 99
Cc1sc2ncn(-n3c(C)ccc3C)c(=O)c2c1C | 0 | 0 | 0 | 0 | 0 | 0
Cc1ccc(N=Cc2ccc[nH]2)c(O)c1 | 0 | 0 | 0 | 0 | 0 | 0
COC(=O)c1ccccc1NC(=O)CN(C)S(=O)(=O)c1ccc(OC)cc1 | 0 | 0 | 0 | 0 | 0 | 72
C=CCNC(=O)COC(=O)COc1ccc(Cl)cc1C | 0 | 0 | 0 | 0 | 0 | 0
O=C(COC(=O)C1CC1)NCc1ccccc1Cl | 0 | 0 | 0 | 0 | 0 | 69.5
Cc1ccc(P(=Nc2ccccc2)(N2CCOCC2)N2CCOCC2)o1 | 0 | 0 | 0 | 0 | 0 | 0
Cc1cc(C)nc(NS(=O)(=O)c2ccc(N3C(=O)C4CC=C(Cl)CC4C3=O)cc2)n1 (stereo unspecified) | 0 | 0 | 0 | 0 | 0 | 0
CNS(=O)(=O)c1cccc(C(=O)OCC(=O)C23CC4CC(CC(C4)C2)C3)c1 | 0 | 0 | 0 | 0 | 0 | 0
Cc1c(C2(O)C(=O)Nc3ccc(F)cc32)c(=O)n(-c2ccccc2)n1C (stereo unspecified) | 0 | 0 | 0 | 0 | 0 | 0
CCOC(=O)c1nnc(-c2ccc(C)cc2)nc1Oc1ccccc1Cl | 0 | 0 | 0 | 0 | 47 | 0
COc1ccc(C(C(=O)NC2CCCC2)N(Cc2ccccc2)C(=O)CNC(=O)c2ccco2)cc1 (stereo unspecified) | 0 | 0 | 0 | 0 | 0 | 0
C=CCOc1ccc(CNn2c(C)n[nH]c2=S)cc1OC | 0 | 0 | 0 | 0 | 0 | 61
O=C(NC1CCCCC1)C(c1ccncc1)N(Cc1ccccc1)C(=O)c1ccc(-c2ccccc2)[nH]1 (stereo unspecified) | 0 | 0 | 95 | 0 | 0 | 93
C#CCN1C(=O)C(O)(CC(=O)c2ccc3c(c2)OCCO3)c2ccccc21 (stereo unspecified) | 0 | 0 | 0 | 0 | 0 | 77
COc1cc(NC(=O)CN2CCN(S(=O)(=O)c3ccc(C(C)C)cc3)CC2)cc(OC)c1 | 0 | 0 | 0 | 0 | 0 | 74
Cc1ccc(S(=O)(=O)n2cnc3cc([N+](=O)[O-])ccc32)c(C)c1C | 0 | 0 | 0 | 0 | 0 | 0
O=C(CCSc1nnc(-c2ccncc2)o1)Nc1ccc(Cl)cc1 | 102 | 0 | 84 | 0 | 99 | 96
c1ccc(Nc2nn[nH]n2)cc1 | 0 | 0 | 0 | 0 | 0 | 0
O=C1c2ccccc2NC(c2ccc3c(c2)OCCO3)N1c1ccc2c(c1)OCCO2 (stereo unspecified) | 0 | 0 | 94 | 0 | 0 | 79
CCOC(=O)C1CCCN(CC(O)COc2ccc(OC)cc2C(C)(C)C)C1 (stereo unspecified) | 0 | 0 | 56 | 0 | 0 | 0
O=C1c2cccc3c(Nc4ccccc4Cl)c([N+](=O)[O-])cc(c23)C(=O)N1CCO | 44.6 | 0 | 0 | 0 | 0 | 0
CCCCOCP(=O)(CC)COCCCC | 0 | 0 | 0 | 0 | 0 | 0
COc1ccc(Cl)cc1NC(=O)CN1CCC(n2nnc3cc(C)ccc32)CC1 | 0 | 0 | 0 | 0 | 0 | 93.7
N#Cc1nc(COc2ccc(F)cc2)oc1NCCCn1ccnc1 | 0 | 0 | 88 | 0 | 0 | 96
SMILES | PostGolgi yeast | CYP2C19 act | CYP2C9 inhib | CYP2C9 act | PostGolgi ctrl | CYP2C19 inhib
CC1=C(C(=O)Nc2ccccc2)C(c2ccc(C)o2)n2c(s/c(=C/c3ccccc3)c2=O)=N1 (stereo unspecified) | 0 | 0 | 87 | 0 | 0 | 72
COc1ccc(C(CC(=O)O)NC(=O)c2ccccc2)cc1OC (stereo unspecified) | 0 | 0 | 0 | 0 | 0 | 0
O=C(c1ccc(-n2cccc2)cc1)N1CCN(Cc2ccccc2)CC1 | 0 | 0 | 0 | 0 | 0 | 0
CN(c1cccc(NC(=O)c2ccccc2N(C)S(C)(=O)=O)c1)S(C)(=O)=O | 0 | 0 | 0 | 0 | 0 | 0
O=C(CN1CCCCCC1)Nc1ccccc1F | 0 | 0 | 0 | 0 | 0 | 63.1
COc1ccc2c(c1)N(C)C(=O)CC(c1ccccc1)=N2 | 0 | 0 | 98 | 0 | 0 | 94
Cc1ncc([N+](=O)[O-])n1CCOC(=O)c1ccc(Cl)cc1Cl | 0 | 0 | 0 | 0 | 0 | 51
O=C(O)CC(NC(=S)NCc1ccccc1)C(=O)O (stereo unspecified) | 0 | 0 | 62 | 0 | 0 | 0
Cc1ccc(C)c2nc(N3CCCC3)c(C#N)cc12 | 0 | 0 | 0 | 0 | 0 | 0
CCN(CC)S(=O)(=O)N1CCC(C(=O)NC2CCCc3ccccc32)CC1 (stereo unspecified) | 0 | - | - | - | 0 | -
O=Cc1cccc(OC(=O)c2ccc(Cl)cc2Cl)c1 | 0 | 0 | 0 | 0 | 0 | 0
CCCc1ncc(C(O)c2cccc3ccccc23)n1C (stereo unspecified) | 0 | 0 | 0 | 0 | 0 | 60.6
CCOC(=O)C1CCN(C(=O)N2CCOCC2)CC1 | 0 | 0 | 0 | 0 | 0 | 0
CCCC(=O)c1ccc(N2CCN(C(=O)c3ccccc3)CC2)c(F)c1 | 0 | 0 | 0 | 0 | 0 | 0
CCc1ccc(/C=N/NC(=O)c2cc(C3CC3)nc3ccccc23)s1 | 0 | 0 | 81 | 0 | 32 | 0
CCC/S(CC1CC1(Cl)Cl)=N\S(=O)(=O)c1ccc(C)cc1 (stereo unspecified) | 0 | 0 | 0 | 0 | 0 | 0
CCOC(=O)C1=C(C)NC(=O)NC1c1ccc(OCCO)c(OC)c1 (stereo unspecified) | 0 | 0 | 0 | 0 | 0 | 0
CCOC(=O)CN1C(=O)C2(OCCCO2)c2ccccc21 | 0 | 0 | 0 | 0 | 0 | 0
Cc1ccccc1S(=O)(=O)Cc1ccc(C(=O)NCCN2CCN(Cc3ccccc3)CC2)o1 | 0 | 0 | 0 | 0 | 0 | 0
Cc1onc(-c2ccccc2Cl)c1C(=O)Nc1ccc(CN2CCCC2)cc1 | 0 | 0 | 0 | 0 | 0 | 0
CCCCC1(Cc2cccc([N+](=O)[O-])c2)C(=O)N(c2ccccc2)N(c2ccccc2)C1=O | 0 | 0 | 80 | 0 | 0 | 80
COc1cccc(N2CCN(C(=O)CCn3c(=S)[nH]c4cc5c(cc4c3=O)OCO5)CC2)c1 | 0 | 0 | 0 | 0 | 0 | 0
CCOC(=O)C1CCN(CC(=O)N2C(C)CCCC2C)CC1 (stereo unspecified) | 0 | 0 | 0 | 0 | 0 | 63
COc1cc(C)nc(N2CCCC(C(=O)Nc3cccc(Cl)c3Cl)C2)n1 (stereo unspecified) | 0 | 0 | 0 | 0 | 0 | 0
O=c1nc(NCc2ccco2)sc2ncccc12 | 0 | 0 | 0 | 0 | 0 | 0
SMILES | PostGolgi yeast | CYP2C19 act | CYP2C9 inhib | CYP2C9 act | PostGolgi ctrl | CYP2C19 inhib
CC(Cc1c[nH]c2ccccc12)NC(=O)C1CCCNC1=O (stereo unspecified) | 0 | 0 | 0 | 0 | 0 | 0
Cc1ccccc1CN1C(=O)C(O)(CC(=O)c2ccncc2)c2ccccc21 (stereo unspecified) | 0 | 0 | 0 | 0 | 0 | 90.5
Cc1ccc(C)c(N2CCN(C(=O)CCCn3c(=S)[nH]c4cc5c(cc4c3=O)OCO5)CC2)c1 | 0 | 0 | 77 | 0 | 0 | 54
CCOC(=O)Nc1cccc(NC(=O)c2cc(OC)cc(OC)c2)c1 | 0 | - | - | - | 0 | -
CC1=C(C(=O)Nc2ccc(C)cc2C)C(c2ccc([N+](=O)[O-])cc2)n2ncnc2N1 (stereo unspecified) | 0 | 0 | 0 | 0 | 0 | 0
O=C(Nc1nc2ccccc2n1CCOc1ccccc1)c1ccco1 | 0 | 0 | 0 | 0 | 0 | 58
O=C1CN(C(=O)COC(=O)C2=COCCO2)c2ccccc2N1 | 0 | 0 | 0 | 0 | 0 | 0
O=C(NC1(C(F)(F)F)C(=O)Nc2c1c(=O)[nH]c(=O)n2-c1ccc(F)cc1)c1cccnc1 (stereo unspecified) | 0 | 0 | 0 | 0 | 0 | 0

Screening data as filed in PubChem BioAssay.
